Screening data from PubChem BioAssay.
Shiga toxin inh – Shiga toxin inhibition; Vero cells, Shiga toxin protein synthesis inhibition reporter; inhibition, % at 38.7 µM; 9.2% of 290,000 active; in the data active = inhibition mostly above about 28%, no sharp cut-off; inactive = mostly below about 43%; note: 0% is about no effect
Pf growth 96h – P. falciparum growth inhibition at 96 hour, primary screen for plastid delayed-death inhibitors; P. falciparum luciferase reporter growth, 96 h; Potency, µM (highest dose often 28.7 µM), for the others: at the highest dose activity change, negative = inhibition, most hits filed as inhibitors; 6.9% of 320,000 active; AID 504834; active = well fitted inhibition curve with a large enough effect; inconclusive = small, poorly fitted or top-dose-only effect, or another doubt; inactive = no such curve, though single readings can be large or run the other way; note: potency is the fitted concentration of half-maximal effect; % is set by controls: 0 for no effect and ±100 for the full control effect
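Two parasite generations (96 h, 37 C, 5% CO2) of compound exposure in infected erythrocytes (0.05% parasitemia, 2% hematocrit). Luciferase-reporter P. falciparum; decreased luminescence indicates inhibited growth, aimed at apicoplast-acting delayed death.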
NS1 inh – influenza NS1 inhibition; Potency, µM (titrated, usually from 46.1 µM), without a hit: at the highest dose activity, positive = more growth; 0.4% of 270,000 active; note: potency is the fitted concentration of half-maximal effect; actives are rising curves; nearly all actives have a fitted effect of over 50% in size
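In this qHTS, NS1 from influenza A is expressed in budding yeast, where it slows growth. Cells are switched from glucose to 2% galactose medium (pH 6.0, -URA), treated with compound, and growth recovery is read at OD600.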
CHX counter – counter-screen for Shiga toxin inhibitors: cycloheximide protein synthesis inhibition; cell reporter, cycloheximide protein synthesis inhibition counterscreen; max response, %; 12% of 300,000 active; AID 2314; in the data active = max response mostly above about 13%, no sharp cut-off; inactive = mostly below about 14%; note: read at 38.3 µM for the half of the compounds with a filed dose; 0% is about no effect
Pf growth 48h – inhibits P. falciparum growth in the first generation, 48 h. P. falciparum luciferase growth in erythrocytes, 48 h. Potency, µM (highest dose often 28.7 µM), without a hit: at the top dose activity change, negative = inhibition, usual class: inhibitors. 5.9% of 310,000 active. AID 504832; active = well fitted inhibition curve with a large enough effect; inconclusive = small, poorly fitted or top-dose-only effect, or another doubt; inactive = no such curve, though single readings can be large or run the other way; note: potency is the fitted concentration of half-maximal effect; % is set by controls: 0 for no effect and ±100 for the full control effect
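Compounds are pin-transferred into medium, infected erythrocytes (2% hematocrit, 0.1% parasitemia final) are added, and plates sit one parasite generation at 37 C in 5% CO2. Detection reagent is then added and luminescence measured.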
SARS PLP yeast – SARS-CoV PLP inhibition in yeast; AID 485353; 0.19% of 330,000 active; Potency, µM (titrated, usually from 32.9 µM), without a hit: at the highest dose activity, positive = growth rescue, most hits filed as activators; S. cerevisiae expressing SARS-CoV PLpro, growth rescue; note: potency is the fitted concentration of half-maximal effect; 0% is about no effect; nearly all actives have a fitted effect of over 55% in size
Active calls of the source: *; i = inactive; ? = inconclusive; . = no result given; [ ] = remark or other dose. Compounds with a hit are over-represented: about 21% of the library has one in this group of screens. Unless noted, calls come from the whole dose curve.

SMILES	Shiga toxin inh	Pf growth 96h	NS1 inh	CHX counter	Pf growth 48h	SARS PLP yeast
COc1ccc(S(=O)(=O)NC2CCCCC2)cc1-n1cnnn1	-3.6	2.62µM*	0.5%	5.2	-0.1%	-0.6%
CC1(C)CC(=O)C(CC2=C(O)CC(C)(C)CC2=O)=C(O)C1	16.2	?	1.2%	-2.1	-8.9%	5.0%
COCCNC(=O)c1cc(C(=O)CC(C)C)c[nH]1	11.6	9.2%	7.2%	-5.1	-2.9%	-0.3%
CC(=O)N/C(=C\c1ccccc1)C(=O)OCc1ccc(F)cc1	-7.3	-32.7%	16.7%	-6.8	-17.0%	5.8%
Cc1ccccc1OCCOc1cccc(/C=N/NC(=O)Cc2nnc(N)s2)c1	136.9*	i	11.6%	38.3*	224.1%	-1.7%
CCN(CC)CCC[C@H](C)Nc1ccnc2cc(Cl)ccc12	.	0.0426µM*	.	.	0.0478µM*	.
CCC(=O)N1CCN(c2ccc(NC(=S)NC(=O)c3cc4ccccc4o3)cc2)CC1	21.4	2.1%	7.2%	24.9	16.4%	-1.0%
C/C(N)=C(/C#N)C(=O)COC(=O)c1cc(-c2ccc(Br)cc2)nc2ccccc12	5.7	?	22.4%	13.0*	4.3%	13.0%
c1ccc(C2=NNC(c3ccco3)=Nc3ccccc32)cc1	23.3	29.6%	13.6%	17.1*	?	0.5%
CC(=O)[C@H](C(=N)C#N)C(=O)Nc1ccccc1	.	.	5.6%	.	.	.
Cc1ccc(N(CC(=O)Nc2ccccc2-c2ccccc2)S(=O)(=O)c2ccccc2)c(C)c1	-2.5	?	?	-0.9	11.7µM*	-8.6%
CC1CCN(CCCNC(=O)c2ccc(Cn3c(=S)[nH]c4ccc(Br)cc4c3=O)cc2)CC1	-10.6	15.9%	.	-3.2	13.1µM*	-0.8%
Cc1cc(C(=O)OCC(=O)N2CCN(C(=O)c3ccco3)CC2)c(C)n1-c1ccc(F)cc1	3.1	21.4%	-10.2%	1.4	11.7µM*	4.0%
C=CCn1cnc2c(NCc3ccccc3)ncnc21	90.5*	.	2.5%	49.8*	27.8%	4.6%
COc1cc(/C=N/n2c(C)nc3ccccc3c2=O)cc(OC)c1O	0.9	15.4%	6.1%	-1.8	-11.0%	0.1%
COc1ccc(OC)c(-n2nnnc2SCC(=O)NCCc2ccccc2)c1	-11.2	9.28µM*	0.7%	-0.1	50.8%	3.3%
Fc1cc(F)c2nc(N3CCCCC3)sc2c1	115.4*	8.28µM*	-0.5%	77.5*	45.3%	9.5%
CN(C)C(=O)NC1CCCCCCC1	-6.2	.	.	0.6	.	.
O=c1oc2ccccc2c(Cl)c1CN1CCCCC1	0.6	3.0%	2.1%	1.1	-7.5%	-0.6%
CCN(C(=O)c1cc2cc3ccc(C)cc3nc2o1)c1ccc(OC)cc1	37.3*	-24.5%	-42.0%	36.2*	?	-14.2%
O=C(CSc1n[nH]c(-c2ccncc2)n1)Nc1ccc(Cl)c(Cl)c1	24.1	0.5%	-6.2%	-4.5	4.4%	-2.2%
N#CCSc1nnc(-c2ccccc2)c(-c2ccccc2)n1	-9.0	15.6%	-9.5%	-3.0	4.1%	9.1%
COc1ccc(C)cc1S(=O)(=O)N(CC(=O)Nc1cccc([N+](=O)[O-])c1)c1ccc(C)c(C)c1	-3.1	17.2%	6.5%	-2.8	13.1µM*	15.8%
O=C(Nc1ccccc1F)c1ccc(O)c2ncccc12	.	1.47µM*	.	.	4.15µM*	2.3%
Cc1c(Cl)cccc1NC(=O)CN1CCN(CCN=CC2=C(O)CC(c3ccccc3)CC2=O)CC1 (stereo not drawn)	-19.6	?	.	16.1	0.0%	-5.5%
SMILES	Shiga toxin inh	Pf growth 96h	NS1 inh	CHX counter	Pf growth 48h	SARS PLP yeast
CC(C)(C)C(=O)N1CCN(c2ncccc2C(F)(F)F)CC1	9.2	0.0%	-3.9%	4.6	?	-1.5%
CCOC(=O)c1csc(NC(=O)CC2CCCC2)n1	32.1*	-5.8%	.	25.0*	17.9%	-0.2%
Cc1ccc(-c2nsc(SCC(=O)Nc3ccc4c(c3)OCO4)n2)cc1	23.8*	139.0%	-0.6%	18.2*	90.9%	-10.2%
O=C(NCc1ccc(Cl)cc1)c1ccc(-c2ccccc2C(F)(F)F)o1	-11.0	0.0%	0.8%	0.5	-6.6%	-5.5%
CCOC(=O)c1sc2c(c1C)c(=O)n(Cc1ccccc1)c(=O)n2CCN(C)C	-3.2	2.08µM*	-1.2%	-2.3	?	2.1%
COc1cccc(C(=O)NNC(=O)Cc2cccs2)c1	-10.5	3.0%	6.6%	-3.1	?	0.3%
O=C(Nc1ccc(Cl)c(Cl)c1)Nc1ccc(Br)cc1F	13.0	4.65µM*	-42.0%	10.2	?	-74.8%
COc1ccc(NC(=O)Nc2ccc(Br)c(C)c2)cc1	30.6*	14.5%	0.0%	10.9	-23.8%[5.75 µM]	-0.7%
CC1CC2=C(C(=O)O1)C(c1ccc(Cl)cc1)Nc1ccccc1N2 (stereo not drawn)	-10.6	?	0.1%	-6.3	?	4.6%
CCCN(CC(=O)Nc1ccccc1C)C(=O)COc1ccc2c(c1)CCC2	-5.5	-3.1%	-13.7%	14.9	?	-9.6%
Cc1ccc(CNC(=O)CSc2nnc3n2CCCCC3)cc1	.	-26.3%	.	.	-16.5%	-1.9%
O=C(O)C1C2C=CC3(CN(Cc4ccncc4)C(=O)C13)O2 (stereo not drawn)	-2.1	-25.0%	0.9%	-1.4	-12.8%	-0.6%
Cc1ccc(C(=O)NCc2ccccn2)cc1Cl	36.0*	22.7%	-0.5%	25.2*	-14.8%	-0.5%
CN(C)/C=N/c1c(C#N)cnn1-c1ccc(F)c(Cl)c1	32.2	.	.	15.3	.	.
CCOC(=O)C1CCN(C(=O)c2cc(S(=O)(=O)N3CCCCCC3)ccc2OC)CC1	.	4.15µM*	.	.	?	0.7%
CC1(OC(=O)C2CCCC2)C(=O)C=C2C=C(c3ccsc3)N(Cc3ccccc3)C=C2C1=O (stereo not drawn)	15.9	?	7.5%	-4.0	11.7µM*	-0.3%
COc1ccc(CCCc2nnc(SCC(=O)Nc3nc(C)cs3)n2C)cc1C	-12.8	.	4.6%	-2.4	13.1µM*	2.7%
Cc1cccc(Nc2nc(C)nc3c2oc2ccccc23)c1	42.4	?	-6.7%	18.6*	?	-11.6%
Nc1nc(SCc2ccccc2)ns1	35.4*	.	-32.6%	17.3*	77.0%	-9.8%
Cc1ccc(N2C(=O)C3N=NN(CC(=O)N4N=C(c5ccccc5)CC4c4ccccc4)C3C2=O)cc1 (stereo not drawn)	-5.6	-24.7%	.	-4.7	11.7µM*	-1.2%
